This is an account of results in PubChem BioAssay.

Structures are written as SMILES. Unmarked numbers belong to inactive results. Active and inactive are the calls of the source.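 Rule for the calls: active = thallium flux through the channel raised or lowered by more than 3 SD from vehicle-only wells, actives on both sides; inactive = the rest.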

Common to all, as to assay: modulators of BK channel variants, profiling panel, selectivity assay, cell-based, U2OS BacMam, thallium flux, beta subunits (AID 1259406);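 note: initial slope of Thallos dye fluorescence rise after thallium is added; log ratio against the mean of 0.3% DMSO vehicle wells on the same plate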
The test system of one assay is F380Y. The following applies: at 30 µM.
For another assay, the system named is F380Y/beta1. The following applies: at 30 µM.
Another assay relates to F380Y/beta2Delta. As to conditions: at 30 µM.
The test system of a further assay is F380Y/beta4. As to conditions: at 30 µM.
The target of assay [1] is Calcium-activated potassium channel subunit alpha-1 (Homo sapiens) + Leucine-rich repeat-containing protein 26 (Homo sapiens) (UniProt Q12791+Q2I0M4). As to conditions: F380Y/Slo1WT/gamma1, at 30 µM.
Sequence of Calcium-activated potassium channel subunit alpha-1 (Homo sapiens) + Leucine-rich repeat-containing protein 26 (Homo sapiens) (Q2I0M4 whole entry, looked up, one chain of several): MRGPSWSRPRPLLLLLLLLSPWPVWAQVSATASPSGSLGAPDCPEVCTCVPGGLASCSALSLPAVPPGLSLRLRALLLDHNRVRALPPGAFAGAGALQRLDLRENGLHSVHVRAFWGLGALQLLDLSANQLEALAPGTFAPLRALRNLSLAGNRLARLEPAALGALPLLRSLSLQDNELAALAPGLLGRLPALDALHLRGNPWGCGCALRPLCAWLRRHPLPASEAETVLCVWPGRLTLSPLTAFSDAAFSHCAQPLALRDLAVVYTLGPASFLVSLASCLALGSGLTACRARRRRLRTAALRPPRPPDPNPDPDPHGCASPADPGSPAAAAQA
The subject of the next assay is R275C. The following applies: at 30 µM.
The next assay relates to R275C/beta1. As to conditions: at 30 µM.
Another assay has as its system R275C/beta2Delta. As to conditions: at 30 µM.
The test system of another assay is R275C/beta4. As to conditions: at 30 µM.
Another assay relates to R275C/Slo1WT/beta2. The following applies: at 30 µM.

For `CCCc1nc(C)c2c(=O)[nH]c(-c3cc(S(=O)(=O)N4CCN(CC)CC4)ccc3OCC)nn12`, the log fold change Tl+ flux was -0.00852 in the assay with F380Y; 0.00246 in the assay with F380Y/beta1; 0.0398 in the assay on F380Y/beta2Delta; 0.0304 in the assay on F380Y/beta4; 0.0127 in assay [1]; -0.0462 with R275C. The log fold change Tl+ flux was 0.019 in the assay on R275C/beta1, 0.017 in the assay on R275C/beta2Delta, -0.00355 in the assay with R275C/beta4 and 0.00306 in the assay with R275C/Slo1WT/beta2.

On to `CCN1CC(CCN2CCOCC2)C(c2ccccc2)(c2ccccc2)C1=O` (stereo not given), for which the log fold change Tl+ flux in the assay with F380Y was 0.0128; in the assay with F380Y/beta1 it was -0.0268; in the assay with F380Y/beta2Delta, -0.000818; in the assay on F380Y/beta4, 0.03; in assay [1] it was -0.0552; in the assay with R275C, -0.0141. Besides, the log fold change Tl+ flux was -0.00917 with R275C/beta1, 0.0055 in the assay on R275C/beta2Delta, 0.000738 in the assay with R275C/beta4 and -0.0334 in the assay with R275C/Slo1WT/beta2.

As for `O=C(c1ccc(F)cc1)C1CCN(CCn2c(=S)[nH]c3ccccc3c2=O)CC1`, the log fold change Tl+ flux in the assay with F380Y is 0.0153; in the assay with F380Y/beta1, 0.00744; in the assay on F380Y/beta2Delta, -0.00369; in the assay on F380Y/beta4 it was 0.0138; in assay [1] it was -0.000443; with R275C, 0.0338. Also, the log fold change Tl+ flux was -0.0174 in the assay on R275C/beta1, -0.00339 in the assay on R275C/beta2Delta, -0.00101 in the assay with R275C/beta4 and 0.0813 (active) in the assay with R275C/Slo1WT/beta2.

For the molecule `O=C1CCc2ccc(OCCCCN3CCN(c4cccc(Cl)c4Cl)CC3)cc2N1`, the log fold change Tl+ flux was 0.0772 in the assay on F380Y; 0.0377 in the assay on F380Y/beta1; -0.00576 in the assay on F380Y/beta2Delta; 0.0383 in the assay with F380Y/beta4; -0.0185 in assay [1]; -0.0555 in the assay with R275C. Besides, the log fold change Tl+ flux is 0.056 in the assay with R275C/beta1, 0.0181 in the assay with R275C/beta2Delta, 0.0353 with R275C/beta4 and 0.0373 in the assay on R275C/Slo1WT/beta2.

Turning to `CC(C)c1ccc2oc3nc(N)c(C(=O)O)cc3c(=O)c2c1`, the log fold change Tl+ flux was 0.0548 in the assay on F380Y; 0.0494 in the assay on F380Y/beta1; 0.00122 in the assay with F380Y/beta2Delta; 0.0364 in the assay with F380Y/beta4; 0.0473 in assay [1]; -0.0223 in the assay with R275C. Besides, the log fold change Tl+ flux was -0.0119 in the assay on R275C/beta1, 0.0807 in the assay with R275C/beta2Delta, -0.00203 in the assay on R275C/beta4 and 0.0208 in the assay with R275C/Slo1WT/beta2.

In the case of `CC(Oc1c(Cl)cccc1Cl)C1=NCCN1` (stereo not given), the log fold change Tl+ flux in the assay on F380Y is 0.00819; in the assay with F380Y/beta1, -0.000881; with F380Y/beta2Delta, -0.00369; in the assay with F380Y/beta4, 0.0154; in assay [1], 0.00177; in the assay on R275C it was -0.0395. Moreover, the log fold change Tl+ flux with R275C/beta1 is 0.0393; with R275C/beta2Delta it was 0.00761; in the assay on R275C/beta4, 0.0269; in the assay with R275C/Slo1WT/beta2, 0.0415.

For the molecule `COc1ccc(C2CNC(=O)C2)cc1OC1CCCC1` (stereo not given), the log fold change Tl+ flux in the assay on F380Y is -0.0147; in the assay with F380Y/beta1, -0.0167; in the assay on F380Y/beta2Delta, -0.0248; in the assay with F380Y/beta4, -0.115 (active); in [1], -0.000443; with R275C, 0.0314. In addition, the log fold change Tl+ flux with R275C/beta1 is 0.031; with R275C/beta2Delta, -0.00816; in the assay with R275C/beta4 it was 0.0303; with R275C/Slo1WT/beta2 it was 0.00671.

For `CC(C)(O)c1ccccc1CC[C@@H](SCC1(CC(=O)O)CC1)c1cccc(/C=C/c2ccc3ccc(Cl)cc3n2)c1`, the log fold change Tl+ flux is 0.278 (active) in the assay on F380Y; 0.853 (active) in the assay with F380Y/beta1; 0.312 (active) in the assay with F380Y/beta2Delta; 0.64 (active) with F380Y/beta4; 0.354 (active) in [1]; 0.131 (active) in the assay on R275C. Moreover, the log fold change Tl+ flux is 0.782 (active) in the assay with R275C/beta1, 0.293 (active) in the assay on R275C/beta2Delta, 0.977 (active) in the assay with R275C/beta4 and 0.13 (active) in the assay with R275C/Slo1WT/beta2.

On to `CC(C)(C)NC(=O)[C@@H]1CN(Cc2cccnc2)CCN1C[C@@H](O)C[C@@H](Cc1ccccc1)C(=O)N[C@H]1c2ccccc2C[C@H]1O`, for which the log fold change Tl+ flux in the assay with F380Y is -0.012; in the assay on F380Y/beta1, -0.0545; in the assay on F380Y/beta2Delta it was -0.0728; in the assay with F380Y/beta4, -0.0768; in assay [1], 0.0169; in the assay with R275C, -0.0278. The log fold change Tl+ flux in the assay on R275C/beta1 is -0.00667; with R275C/beta2Delta, -0.0261; with R275C/beta4, 0.0581; in the assay with R275C/Slo1WT/beta2 it was 0.101 (active).

On to `O=C1N(c2ccccc2)c2ccccc2C1(Cc1ccncc1)Cc1ccncc1`, for which the log fold change Tl+ flux is 0.0425 in the assay with F380Y; -0.0119 in the assay on F380Y/beta1; -0.0915 with F380Y/beta2Delta; -0.0921 in the assay with F380Y/beta4; -0.0557 in assay [1]; -0.00568 in the assay on R275C. Further, the log fold change Tl+ flux in the assay with R275C/beta1 was 0.0135; in the assay with R275C/beta2Delta it was 0.00649; in the assay on R275C/beta4 it was -0.0197; in the assay on R275C/Slo1WT/beta2, -0.0252.

Consider `CCOc1cc(N)c(Cl)cc1C(=O)NCC1CN(Cc2ccc(F)cc2)CCO1` (stereo not given), for which the log fold change Tl+ flux in the assay with F380Y is -0.0328; with F380Y/beta1 it was 0.0819; with F380Y/beta2Delta, 0.0207; in the assay on F380Y/beta4, -0.0442; in assay [1], 0.0207; in the assay with R275C it was -0.0128. The log fold change Tl+ flux in the assay on R275C/beta1 is 0.0447; in the assay with R275C/beta2Delta, 0.108 (active); in the assay on R275C/beta4 it was 0.0132; in the assay with R275C/Slo1WT/beta2, 0.00286.

Take `Oc1ccc(C2CNCCc3c2cc(O)c(O)c3Cl)cc1` (stereo not given): the log fold change Tl+ flux is 0.0202 in the assay with F380Y; -0.0465 in the assay on F380Y/beta1; 0.057 in the assay with F380Y/beta2Delta; 0.0586 in the assay with F380Y/beta4; 0.0552 in [1]; -0.0214 in the assay on R275C. Further, the log fold change Tl+ flux is 0.0235 in the assay with R275C/beta1, 0.0656 with R275C/beta2Delta, 0.0211 with R275C/beta4 and 0.0233 in the assay on R275C/Slo1WT/beta2.
